ChEMBL document CHEMBL3988442, “University of Dundee, Small-Polar-MMV Screening Library” (2021)

Assays:
[1] = target: T1, Aspartate--tRNA(Asp/Asn) ligase (Mycobacterium tuberculosis (strain ATCC 25618 / H37Rv)) (UniProt P9WFW3); assay: Assay for Asp RNA synthetase-1 from Mycobacterium tuberculosis; assay type: functional; set-up: scale not given: direction of the effect not stated beside the values; conditions: 30 µM; also: in the data most compounds retested in dose-response had high values
T1 sequence (whole entry): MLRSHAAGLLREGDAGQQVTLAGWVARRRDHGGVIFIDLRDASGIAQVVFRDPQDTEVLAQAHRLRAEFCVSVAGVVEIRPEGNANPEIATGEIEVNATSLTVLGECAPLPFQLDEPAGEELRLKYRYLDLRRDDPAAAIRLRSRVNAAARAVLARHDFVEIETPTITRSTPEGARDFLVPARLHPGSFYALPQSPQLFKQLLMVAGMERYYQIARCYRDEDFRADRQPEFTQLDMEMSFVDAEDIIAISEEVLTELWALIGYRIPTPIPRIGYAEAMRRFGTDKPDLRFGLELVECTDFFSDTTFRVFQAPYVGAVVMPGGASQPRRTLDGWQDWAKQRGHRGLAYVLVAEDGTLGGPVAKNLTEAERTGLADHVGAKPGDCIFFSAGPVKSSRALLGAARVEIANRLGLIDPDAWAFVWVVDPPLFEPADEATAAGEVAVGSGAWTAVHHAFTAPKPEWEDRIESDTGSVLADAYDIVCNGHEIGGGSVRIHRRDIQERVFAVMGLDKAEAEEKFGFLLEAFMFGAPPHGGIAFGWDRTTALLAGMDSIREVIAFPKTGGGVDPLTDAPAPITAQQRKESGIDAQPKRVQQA

[2] = target: Shiga toxin 2 (Escherichia coli O157:H7) (UniProt P09385+P09386); assay: E. coli 0.157:H7 Shiga Toxin SOP - stx2 screening assay; assay type: functional; set-up: scale not given: direction of the effect not stated beside the values; conditions: 30 µM

SMILES | Percent Effect [1] [%] | Percent Effect [2] [%]
Cc1ccc(CNC(=O)N(Cc2ccccc2F)C2CC2)cn1 | -0.931 | 
CCNC(=O)c1cnc(Cc2ccc(F)cc2)s1 | -3.94 | 
COc1cccc(S(=O)(=O)CCN2CCC3(CC2)OCCO3)c1 | -0.724 | 
CCc1nc(NS(=O)(=O)c2ccc(C)cc2Cl)no1 | -5.6 | 
CCCS(=O)(=O)N1CCC(NC(=O)c2ccc(Cl)s2)CC1 | 0.379 | 
Cc1cc(N2CCN(Cc3ccc(-c4cc[nH]n4)o3)CC2)cc(C)n1 | 0.126 | 
CN(CCO)Cc1nnc(C2CCN(C3CCCCC3)CC2)n1C | 4.1 | 
c1ccc(OCCN2CCCC(c3noc(C4CC4)n3)C2)cc1 (configuration not stated) | -0.885 | 
c1ccc2c(N3CCCCC3Cn3cncn3)ncnc2c1 (configuration not stated) | 0.172 | 
Cc1cnn(CC2CCCN2CCc2nc3ccccc3c(=O)[nH]2)c1 (configuration not stated) | -3.23 | 2.14
Cc1nccn1CCC1CCCCN1Cc1ccc(N(C)C)nc1 (configuration not stated) | 2.17 | 
CCOC(=O)C1CCCN(c2ccc(-c3nc(C)no3)cn2)C1 (configuration not stated) | -0.931 | 
CC(C)N1CCCC2(CCN(C(=O)CCCn3ccnc3)C2)C1=O (configuration not stated) | -5.64 | 15.9
CC(C)OCc1ncn2c1CN(Cc1ccc(F)cc1)CCC2 | -1.67 | 3.71
O=C([C@@H]1C[C@H]2[C@H](CCN2Cc2nccs2)O1)N1CCOCC1 | 2.29 | -22.3
Cc1ccc(C)c(-c2csc(N)c2C#N)c1 | 2.35 | 4.18
CC(Cn1cccn1)NC(=O)NCc1ccc(S(N)(=O)=O)cc1 (configuration not stated) | 6.49 | 14.9
CS(=O)(=O)N[C@@H]1CCO[C@]2(CCN(C(=O)c3cnccn3)C2)C1 | 4.35 | 3.82
Cc1cn2c(n1)CCC(NC(=O)c1ccc(CS(C)(=O)=O)o1)C2 (configuration not stated) | -4.46 | 10.6
c1csc(-c2nc(CNC3CCc4ncnn4C3)co2)c1 (configuration not stated) | 1.3 | -1.44
COCC(=O)N1CCC(c2nccnc2Oc2cccnc2C)CC1 | 3.02 | 6.27
CC(O)CN(CC(=O)NC(=O)NCC(F)(F)F)c1ccccc1 (configuration not stated) | -7.32 | 29.2
CCOCC(=O)N1CCC(Oc2ccc(Cl)cn2)CC1 | -2.08 | -2.19
CC(NC(=O)NCCCn1ccnc1)c1ccc2c(c1)CCC(=O)N2 (configuration not stated) | -3.85 | -22.9
